Assay results published in ChEMBL document CHEMBL3988442, “University of Dundee, Small-Polar-MMV Screening Library” (2021).
For some assays here: Entries with a potency or affinity are not part of this list.

Assays:
Parameters in all cases: scale not given: direction of the effect not stated beside the values
[1] = molecular target: Protein translocase subunit SecA (Escherichia coli (strain K12)) (UniProt P10408); test: Assay to Identify E. coli SecA ATPase Inhibitors; assay type: functional; details: 30 µM
Sequence of Protein translocase subunit SecA (Escherichia coli (strain K12)) (P10408 whole entry): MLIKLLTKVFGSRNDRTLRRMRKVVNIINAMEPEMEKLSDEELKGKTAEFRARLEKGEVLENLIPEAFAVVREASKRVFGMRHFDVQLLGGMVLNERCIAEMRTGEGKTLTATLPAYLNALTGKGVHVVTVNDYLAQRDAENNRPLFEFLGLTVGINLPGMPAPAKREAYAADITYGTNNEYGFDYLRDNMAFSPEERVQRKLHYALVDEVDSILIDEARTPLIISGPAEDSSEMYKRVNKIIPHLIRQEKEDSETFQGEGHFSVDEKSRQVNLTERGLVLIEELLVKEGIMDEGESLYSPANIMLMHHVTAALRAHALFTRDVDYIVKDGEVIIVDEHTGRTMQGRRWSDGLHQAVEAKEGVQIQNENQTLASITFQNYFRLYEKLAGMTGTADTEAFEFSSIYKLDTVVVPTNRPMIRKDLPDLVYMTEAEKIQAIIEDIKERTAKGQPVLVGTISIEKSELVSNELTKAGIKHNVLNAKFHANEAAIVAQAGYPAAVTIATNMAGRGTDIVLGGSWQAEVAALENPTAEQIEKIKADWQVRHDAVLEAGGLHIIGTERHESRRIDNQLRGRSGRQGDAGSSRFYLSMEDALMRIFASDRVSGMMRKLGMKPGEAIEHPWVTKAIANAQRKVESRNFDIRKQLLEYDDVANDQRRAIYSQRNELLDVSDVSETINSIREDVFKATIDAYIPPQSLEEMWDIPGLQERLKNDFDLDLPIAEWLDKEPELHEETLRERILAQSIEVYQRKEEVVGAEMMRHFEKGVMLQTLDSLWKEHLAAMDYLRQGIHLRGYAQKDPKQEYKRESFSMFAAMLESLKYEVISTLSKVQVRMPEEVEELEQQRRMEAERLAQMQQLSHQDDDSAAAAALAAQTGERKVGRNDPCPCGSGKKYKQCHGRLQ

[2] = molecular target: T1, Ubiquitin-activating enzyme e1, putative (Leishmania donovani (strain BPK282A1)) (UniProt E9BSI1); test: Leishmania donovani Ubiquitin Activating Enzyme (LdE1); assay type: functional; details: 30 µM
T1 sequence (whole entry): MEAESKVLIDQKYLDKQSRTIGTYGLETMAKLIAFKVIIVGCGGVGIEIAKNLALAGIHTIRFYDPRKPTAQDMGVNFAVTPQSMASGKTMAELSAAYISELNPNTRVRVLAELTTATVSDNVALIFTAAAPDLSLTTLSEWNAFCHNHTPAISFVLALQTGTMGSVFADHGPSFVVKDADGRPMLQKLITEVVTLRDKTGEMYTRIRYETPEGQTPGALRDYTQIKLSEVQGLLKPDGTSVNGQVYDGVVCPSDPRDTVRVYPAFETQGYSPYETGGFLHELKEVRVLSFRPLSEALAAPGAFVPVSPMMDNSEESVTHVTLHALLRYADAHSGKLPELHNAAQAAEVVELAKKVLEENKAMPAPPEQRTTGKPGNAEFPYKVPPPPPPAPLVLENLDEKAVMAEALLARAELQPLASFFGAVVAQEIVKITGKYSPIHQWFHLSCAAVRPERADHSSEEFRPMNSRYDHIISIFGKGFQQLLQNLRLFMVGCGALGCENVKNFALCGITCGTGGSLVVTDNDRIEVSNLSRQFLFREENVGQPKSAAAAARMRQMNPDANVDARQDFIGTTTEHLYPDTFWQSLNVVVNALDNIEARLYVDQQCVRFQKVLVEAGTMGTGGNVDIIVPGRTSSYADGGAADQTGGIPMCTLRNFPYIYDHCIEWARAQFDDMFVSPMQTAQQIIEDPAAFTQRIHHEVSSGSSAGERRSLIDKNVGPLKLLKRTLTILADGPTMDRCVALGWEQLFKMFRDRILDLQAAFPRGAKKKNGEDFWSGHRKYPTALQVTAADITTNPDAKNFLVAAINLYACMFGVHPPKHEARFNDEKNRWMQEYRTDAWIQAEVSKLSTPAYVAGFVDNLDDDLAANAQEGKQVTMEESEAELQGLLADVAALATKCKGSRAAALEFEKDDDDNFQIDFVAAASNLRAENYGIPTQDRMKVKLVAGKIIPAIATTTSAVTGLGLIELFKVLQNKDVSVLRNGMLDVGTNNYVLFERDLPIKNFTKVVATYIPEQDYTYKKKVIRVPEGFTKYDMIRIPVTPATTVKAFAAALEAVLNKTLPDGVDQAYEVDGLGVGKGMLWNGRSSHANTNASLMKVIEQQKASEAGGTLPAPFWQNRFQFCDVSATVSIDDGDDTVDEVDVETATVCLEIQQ

[3] = molecular target: AMP-activated protein kinase, AMPK (Homo sapiens) (UniProt P54646+O43741+P54619+Q9UGJ0+Q9Y478+Q13131+Q9UGI9); test: AMP-dependent Kinase enzyme assay. An in vitro enzyme assay that detects ADP turnover that is directly proportional to AMPK activity. This uses naive AMPK that is activated during the assay with MK-8722; assay type: functional; details: 30 µM
[4] = molecular target: Sialic acid-binding Ig-like lectin 9 (Homo sapiens) (UniProt Q9Y336); test: Hs-Siglec9 ALPHAscreen SOP 20170721; details: 10 µM
Sequence of Sialic acid-binding Ig-like lectin 9 (Homo sapiens) (Q9Y336 whole entry): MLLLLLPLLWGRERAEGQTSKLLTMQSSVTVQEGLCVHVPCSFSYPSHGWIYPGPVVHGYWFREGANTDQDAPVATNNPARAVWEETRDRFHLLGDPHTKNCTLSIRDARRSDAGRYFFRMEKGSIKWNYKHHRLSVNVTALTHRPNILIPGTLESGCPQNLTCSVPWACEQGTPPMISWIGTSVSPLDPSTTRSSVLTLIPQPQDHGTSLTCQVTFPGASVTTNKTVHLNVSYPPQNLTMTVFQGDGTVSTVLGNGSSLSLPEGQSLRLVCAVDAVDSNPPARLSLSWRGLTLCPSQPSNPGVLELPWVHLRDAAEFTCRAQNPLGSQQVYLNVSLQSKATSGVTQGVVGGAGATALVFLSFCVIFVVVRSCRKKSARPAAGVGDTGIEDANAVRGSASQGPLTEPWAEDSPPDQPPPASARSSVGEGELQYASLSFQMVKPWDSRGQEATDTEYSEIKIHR

Trypanosoma cruzi = test: Trypanosoma cruzi phosphomannomutase and mannose-1-phosphate guanylyltransferase assay; assay type: functional; details: 10 µM
[5] = molecular target: T2, Arginase-2, mitochondrial (Homo sapiens) (UniProt P78540); test: in vitro enzyme assay to detect the production of urea directly proportional to the activity of Arginase II; assay type: functional; details: 33.3 µM; note: in the data most compounds retested in dose-response had high values
T2 sequence (whole entry): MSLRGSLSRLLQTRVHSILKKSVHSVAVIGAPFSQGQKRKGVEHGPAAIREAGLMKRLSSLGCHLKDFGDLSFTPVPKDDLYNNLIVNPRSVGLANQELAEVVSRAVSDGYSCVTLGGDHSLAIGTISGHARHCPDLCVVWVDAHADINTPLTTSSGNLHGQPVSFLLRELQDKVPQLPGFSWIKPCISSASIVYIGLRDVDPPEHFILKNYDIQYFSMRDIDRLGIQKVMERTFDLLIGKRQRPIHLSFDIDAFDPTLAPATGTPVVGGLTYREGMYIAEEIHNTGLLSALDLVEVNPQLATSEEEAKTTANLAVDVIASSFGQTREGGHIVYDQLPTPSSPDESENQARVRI

[6] = molecular target: T3, Proteasome subunit beta (Trypanosoma cruzi) (UniProt O96673); test: Trypanosoma cruzi proteasome chymotrypsin-like activity (TcProtChymo) assay.; note: in the data most compounds retested in dose-response had high values; assay type: functional; details: 9.37 µM
T3 sequence (whole entry): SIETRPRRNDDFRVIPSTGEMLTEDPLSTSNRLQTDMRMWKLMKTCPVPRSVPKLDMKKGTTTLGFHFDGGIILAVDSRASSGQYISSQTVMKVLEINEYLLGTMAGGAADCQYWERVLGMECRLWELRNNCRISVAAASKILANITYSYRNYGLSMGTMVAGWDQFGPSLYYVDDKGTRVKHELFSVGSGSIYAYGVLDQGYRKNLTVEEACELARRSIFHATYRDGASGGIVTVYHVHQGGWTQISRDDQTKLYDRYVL

Homo sapiens = species on record: Homo sapiens; test: To identify inhibition of the IFN signalling (Jak-Stat) pathway via expression of an eGFP reporter gene under the control of an IFN-stimulated response element (ISRE) containing MxA promoter.; assay type: functional; details: 30 µM
[7] = molecular target: T4, Tyrosyl-tRNA synthetase, putative (Trypanosoma cruzi (strain CL Brener)) (UniProt Q4DSP6); test: Trypanosoma cruzi tyrosyl tRNA synthetase (TcYRS) _High Tyrosine SOP; assay type: functional; details: 30 µM; note: in the data most compounds retested in dose-response had high values
T4 sequence (whole entry): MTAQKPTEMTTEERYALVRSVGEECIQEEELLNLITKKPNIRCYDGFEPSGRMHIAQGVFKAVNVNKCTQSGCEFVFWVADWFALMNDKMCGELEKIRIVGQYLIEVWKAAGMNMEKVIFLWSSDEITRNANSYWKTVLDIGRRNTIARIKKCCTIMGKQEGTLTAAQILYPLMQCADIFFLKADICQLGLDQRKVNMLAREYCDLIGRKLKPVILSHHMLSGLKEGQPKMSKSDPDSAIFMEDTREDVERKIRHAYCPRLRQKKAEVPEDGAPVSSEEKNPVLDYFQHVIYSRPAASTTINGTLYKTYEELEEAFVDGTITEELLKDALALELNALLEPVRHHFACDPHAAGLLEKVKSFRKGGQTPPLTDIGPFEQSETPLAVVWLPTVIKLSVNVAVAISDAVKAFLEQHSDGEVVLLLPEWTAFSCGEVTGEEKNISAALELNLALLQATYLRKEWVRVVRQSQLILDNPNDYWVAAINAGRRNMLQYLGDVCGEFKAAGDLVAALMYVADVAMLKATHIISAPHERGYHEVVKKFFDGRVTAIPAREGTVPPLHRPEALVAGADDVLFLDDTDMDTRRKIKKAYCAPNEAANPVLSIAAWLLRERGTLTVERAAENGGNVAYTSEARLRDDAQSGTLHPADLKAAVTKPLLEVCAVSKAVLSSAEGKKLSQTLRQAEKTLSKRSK

[8] = molecular target: T4, Tyrosyl-tRNA synthetase, putative (Trypanosoma cruzi (strain CL Brener)); test: Trypanosoma cruzi tyrosyl tRNA synthetase (TcYRS) SOP; assay type: functional; details: 30 µM
[9] = molecular target: Chromo domain-containing protein 1 (Saccharomyces cerevisiae (strain ATCC 204508 / S288c) (Baker's yeast)) (UniProt P32657); test: ScCHD-1 Enzyme Inhibition Assay; assay type: functional; details: 30 µM; note: in the data most compounds retested in dose-response had high values
Sequence of Chromo domain-containing protein 1 (Saccharomyces cerevisiae (strain ATCC 204508 / S288c) (Baker's yeast)) (P32657 whole entry, the tested form may be a part): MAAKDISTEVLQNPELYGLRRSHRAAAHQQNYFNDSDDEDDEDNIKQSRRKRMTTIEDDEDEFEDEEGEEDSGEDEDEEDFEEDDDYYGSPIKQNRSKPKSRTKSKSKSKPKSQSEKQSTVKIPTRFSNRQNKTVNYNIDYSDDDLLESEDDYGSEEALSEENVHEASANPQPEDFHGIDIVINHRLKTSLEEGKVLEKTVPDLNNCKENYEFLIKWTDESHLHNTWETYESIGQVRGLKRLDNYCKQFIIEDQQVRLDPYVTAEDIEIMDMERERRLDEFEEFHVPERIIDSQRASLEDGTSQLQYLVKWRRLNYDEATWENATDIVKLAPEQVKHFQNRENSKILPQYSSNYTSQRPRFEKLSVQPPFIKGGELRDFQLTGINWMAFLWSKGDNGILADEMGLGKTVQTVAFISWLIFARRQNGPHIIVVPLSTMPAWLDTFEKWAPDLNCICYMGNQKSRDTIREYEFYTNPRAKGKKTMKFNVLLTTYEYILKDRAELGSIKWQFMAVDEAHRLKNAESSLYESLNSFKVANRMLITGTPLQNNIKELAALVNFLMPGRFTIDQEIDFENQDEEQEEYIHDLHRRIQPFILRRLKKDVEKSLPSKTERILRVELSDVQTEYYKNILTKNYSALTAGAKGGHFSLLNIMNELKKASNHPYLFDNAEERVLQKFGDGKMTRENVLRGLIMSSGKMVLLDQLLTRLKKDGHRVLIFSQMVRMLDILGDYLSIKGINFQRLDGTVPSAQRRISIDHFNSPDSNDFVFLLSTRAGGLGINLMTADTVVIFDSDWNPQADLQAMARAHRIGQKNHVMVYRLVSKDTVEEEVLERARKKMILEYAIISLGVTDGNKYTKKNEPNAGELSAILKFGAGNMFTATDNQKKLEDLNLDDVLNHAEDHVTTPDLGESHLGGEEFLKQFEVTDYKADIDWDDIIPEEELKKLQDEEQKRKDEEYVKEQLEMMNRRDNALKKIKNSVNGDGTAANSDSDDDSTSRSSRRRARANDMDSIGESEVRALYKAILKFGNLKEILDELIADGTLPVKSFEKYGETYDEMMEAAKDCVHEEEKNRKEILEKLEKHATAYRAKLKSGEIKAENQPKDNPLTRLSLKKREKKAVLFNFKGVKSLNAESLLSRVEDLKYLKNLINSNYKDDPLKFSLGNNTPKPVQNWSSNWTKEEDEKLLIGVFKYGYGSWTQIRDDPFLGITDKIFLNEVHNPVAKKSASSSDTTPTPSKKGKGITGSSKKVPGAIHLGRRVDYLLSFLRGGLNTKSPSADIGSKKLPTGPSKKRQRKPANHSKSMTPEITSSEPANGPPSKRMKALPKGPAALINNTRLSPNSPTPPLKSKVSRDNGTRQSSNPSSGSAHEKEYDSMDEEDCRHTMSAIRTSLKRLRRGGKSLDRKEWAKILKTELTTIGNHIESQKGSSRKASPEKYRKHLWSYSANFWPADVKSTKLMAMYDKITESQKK

Row | SMILES | Percent Effect [1] [%] | Percent Effect [2] [%] | Percent Effect [3] [%] | Percent Effect [4] [%] | Percent Effect (Trypanosoma cruzi) [%] | Percent Effect [5] [%] | Percent Effect [6] [%] | Percent Effect (Homo sapiens) [%] | Percent Effect [7] [%] | Percent Effect [8] [%] | Percent Effect [9] [%]
1 | Cc1noc(NC(=O)c2ccc(C)c(F)c2)n1 | -3.93 | 20.2 | 3.63 | -2.91 | 4.63 | 0 | 11.7 | 64 | 9.36 | 26.6 | -5.98
2 | CSc1ccc(NC(=O)Nc2ccc3c(c2)N(S(C)(=O)=O)CC3)cc1 | -1.27 | -23.4 | -4.52 | 3.62 | 3.06 | -93.5 | 27.9 | 30.8 | -6.35 | -14.1 | -6.55
3 | COc1ccc(F)cc1C(C(=O)O)N1CCSCC1 (configuration not stated) | -2.63 | 8.11 | -2.63 | 20.8 | 1.66 | 18.6 | 6.95 | -10 | 8.6 | 18.5 | -1.27
4 | O=C(c1ccncc1)N1CCC(c2nc(O)cc(-c3cccnc3)n2)C1 (configuration not stated) | -0.62 | 21.3 | -34.2 | -1.55 | 3.74 | 26.8 | 8.55 | 17.1 | 8.51 | 11.5 | -5.75
5 | CN(C)CCNC(=O)c1cc(-c2cnc(N3CCCC3)nc2)cn1C | -6.55 | 5.33 | 9.86 | -3.71 | -0.197 | -1.17 | 0.0881 | 45.6 | 0 | -6.41 | -10.7
6 | Cc1nn(C)c(Cl)c1C1CCCN1c1ncnc2sccc12 (configuration not stated) | -6.84 | -2.67 | -2.13 | 8.98 | 5.36 | 7.29 | 1.4 | 35.8 | 0.546 | 3.7 | 0.644
7 | Cc1nn(C)c(C)c1CC(=O)N1CCC(Nc2cccnn2)CC1 | -5.77 | -13.2 | -1.31 | -4.49 | 9.59 | -1.92 | 5.85 | 9.42 | 5.39 | 9.76 | -11.7
8 | Cc1cc(CN2CCN(C(=O)NCc3nc(C)cs3)CC2)on1 | -3.26 | 23.7 | -8.55 | -8.19 | -4.95 | 0 | 12.9 | -12.4 | 5.42 | 13.6 | -3.29
9 | CNS(=O)(=O)c1cccc(C(C)NCc2cccc(OC)c2)c1 (configuration not stated) | -3.08 | -5.41 | 4.16 | -2.94 | -4.3 | -0.417 | 4.31 | 11.2 | 0 | -8.54 | -3.26
10 | c1cncc(COCc2nnc3n2CCN(Cc2ccsc2)C3)c1 | -1.63 | 13 | 2.4 | 6.44 | -2.26 | -23.4 | 19.6 | 25 | 3.23 | 8.64 | -2.81
11 | Cn1cc(CN2CCCN(C(=O)c3cc(Cl)cn3C)CC2)cn1 | -2.96 | 13.2 | -8.7 | -2.03 | -6.39 | -3.45 | 20.6 | 28 | 1.47 | 7.32 | -9.82
12 | O=S1(=O)COCCN1Cc1cccc(Cl)c1 | -1.74 | 5.41 | -2.78 | 6.98 | 7.92 | -1.91 | 13.4 | 17.7 | 8.99 | 12.2 | -2.28
13 | Cc1cnn(CC2CCCCN2C(=O)Cc2csc(C)n2)c1 (configuration not stated) | -3.54 | -3.8 | 5.27 | 1.29 | -5.64 | -0.645 | 6.17 | 13.6 | 2.08 | -2.53 | -19.5
14 | Cc1cnn(CCNCc2ccccc2OCc2cccnc2)c1 | -4.98 | -3.8 | 2.64 | 6.26 | -1.95 | 1.5 | 17 | 5.87 | 5.21 | 5.06 | -13
15 | CCS(=O)(=O)c1ccccc1N1CCC(NC(=O)c2ccc[nH]2)CC1 | -4.07 | 8.11 | 1.8 | 7.6 | 6.78 | -7.95 | 2.15 | 13 | 8.91 | 18.3 | -1.36
16 | CC(C)S(=O)(=O)N1CCC(c2cc3n(n2)[C@@H](C(F)(F)F)C[C@@H](C)N3)C1 (some centres not stated) | -0.301 | 5.33 | -46.3 | 0.653 | 4.13 | -1.63 | 5.02 | 9.18 | 4.25 | 6.41 | -0.108
17 | Cc1ccc(N2CCCC(NCC(=O)NCC3CC3)C2)nn1 (configuration not stated) | -4.97 | 6.33 | -6.37 | 2.61 | 1.13 | -1.94 | 15.8 | -5.61 | 7.29 | 15.2 | -25.7
18 | Cc1nnc(N2CCC(CS(N)(=O)=O)CC2)c(C#N)c1C | -5.18 | 2.6 | -17.4 | -9.8 | 0.49 | -1.9 | 16.1 | 7.88 | 3.81 | 9.41 | -16.6
19 | CC(C)CCN1CCC2(CC1)CN(C(=O)c1cnccn1)CCO2 | -4.82 | 2.67 | 2.65 | 7.36 | 0.772 | -57.9 | 0.855 | -13.7 | 4.17 | 12.5 | -3.24
20 | CN(C)C(=O)c1ccc(CNC(=O)NCCN(C)C2CCCC2)cc1 | -0.464 | 16.2 | -9.52 | -5.04 | -3.87 | -2.81 | 5.41 | 22.8 | 7.39 | 18.5 | -6.9
21 | O=C(NCCCN1CCOCC1)c1cc(-c2ccco2)[nH]n1 | -3.38 | 8.22 | -11 | 10.3 | -0.794 | 2.4 | 11.2 | 0.231 | 11.5 | 28.4 | -2.57
22 | CN1C(=O)CC(c2cnn(C)c2)C12CCN(C(=O)C1CC=CC1)CC2 (configuration not stated) | -3.3 | -2.7 | 6.7 | 5.51 | -2.25 | -2.23 | 7.2 | -12.6 | -1.08 | -2.56 | 9.24
